TDP1 cell CPT = DT40-hTDP1 cell growth loss with CPT; chicken DT40 Tdp1-/-;hTDP1 cells + 20 nM CPT, ATP luminescence, 48 h; Potency, µM (highest dose often 46.2 µM), for the others: at the top dose activity change, negative = growth inhibition, hits mostly inhibitors; hit rate 12% among 420,000; further: potency means the concentration at half of the fitted maximal effect; nearly all actives have a fitted effect of over 55% in size
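Chicken DT40 Tdp1-/- cells complemented with human TDP1, 400 cells/well, exposed to compounds plus 20 nM camptothecin for at least 48 h at 37 C; viability read as ATP content by CellTiter-Glo luminescence.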
IL1B secr inh = inhibitors of inflammasome signaling (IL-1 beta secretion). THP-1 LPS/ATP IL-1B secretion, AlphaLISA, 16 h; hits give low values. activity change, % at 57.5 µM. hit rate 4.7% among 360,000; in the data active means activity change below about -50%; inconclusive means mostly about -30% to -49%
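Secreted IL-1B measured by AlphaLISA bead assay after 16 h compound exposure of THP-1 cells; compounds (final up to 57.5 uM) added 1 h before LPS (250 ng/mL) and ATP (1.25 mM) stimulation; lower signal means less secretion.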
LDHA block = inhibitors of human lactate dehydrogenase A; P00338; hit rate 0.15% among 480,000; purified LDHA, NADH/diaphorase-resazurin fluorescence; hits give low values; activity change, % (values are at about 110 or 230 µM); in the data active means activity change below about -30%; inconclusive means mostly about -25% to -30%;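 further: plate controls were DMSO wells for no effect and wells without enzyme for full effect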
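Remaining NADH was detected by diaphorase (0.133 mg/mL) converting 37 µM resazurin to fluorescent resorufin, read at 0 and 20 minutes. The preceding 5-minute room-temperature reaction used 2 nM LDHA, 0.2 mM sodium pyruvate and 0.06 mM NADH at pH 7.4.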
Gal4-VP16 FLuc = inhibits Gal4-VP16 luciferase reporter, ROR gamma counter-screen | hit rate 3.5% among 310,000 | Drosophila S2 Gal4-VP16 UAS-luciferase, luminescence, 20 h | Potency, µM (highest dose often 53.6 µM), without a hit: top-dose activity, negative = inhibition, hits mostly inhibitors;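 further: Gal4-VP16 expression switched on by copper sulfate through the metallothionein promoter; potency means the concentration at half of the fitted maximal effect; nearly all actives have a fitted effect of over 50% in size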
RORgamma inh = inhibitors of mouse ROR gamma transcriptional activity | P51450 | Drosophila S2 Gal4-RORgamma UAS-luciferase reporter, 20 h | Potency, µM (series often up to 53.6 µM), inactives show at the highest dose activity change, negative = inhibition, most hits filed as inhibitors | hit rate 5.4% among 310,000 | AID 2551; further: potency means the concentration at half of the fitted maximal effect; nearly all actives have a fitted effect of over 60% in size
Target sequence (P51450 whole entry, looked up, the tested form may be a part): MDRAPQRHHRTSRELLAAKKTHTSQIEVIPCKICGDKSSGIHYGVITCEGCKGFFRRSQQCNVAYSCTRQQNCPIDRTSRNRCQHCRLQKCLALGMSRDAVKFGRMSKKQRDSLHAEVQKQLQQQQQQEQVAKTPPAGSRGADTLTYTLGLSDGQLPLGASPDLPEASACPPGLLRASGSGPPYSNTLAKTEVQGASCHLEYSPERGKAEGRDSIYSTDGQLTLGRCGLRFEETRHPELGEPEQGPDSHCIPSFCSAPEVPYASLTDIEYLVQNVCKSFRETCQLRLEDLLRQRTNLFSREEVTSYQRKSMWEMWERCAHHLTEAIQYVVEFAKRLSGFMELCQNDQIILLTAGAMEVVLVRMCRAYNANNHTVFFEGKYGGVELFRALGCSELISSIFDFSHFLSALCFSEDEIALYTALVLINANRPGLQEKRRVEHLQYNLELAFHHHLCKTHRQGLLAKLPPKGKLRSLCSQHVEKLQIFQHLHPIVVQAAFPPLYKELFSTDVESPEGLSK
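Read-out: Photinus luciferase luminescence; inhibitors lower reporter signal. Insect Schneider cells with Gal4-ROR gamma fusion under metallothionein promoter, UAS reporter; 700 uM final copper sulfate induction, 20 hr, ambient temperature.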
TDP1 cell noCPT = qHTS for Inhibitors of human tyrosyl-DNA phosphodiesterase 1 (TDP1): qHTS in cells in absence of CPT; DT40 Tdp1-/- hTDP1 cells, no CPT, ATP luminescence, 48 h; Potency, µM (highest dose often 46.2 µM), for inactives: top-dose activity change, negative = growth inhibition, actives largely listed as inhibitors; hit rate 15% among 420,000; AID 686978, 2013; further: potency means the concentration at half of the fitted maximal effect; nearly all actives have a fitted effect of over 55% in size
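No-CPT arm: Tdp1-/-;hTDP1 DT40 cells (400/well) plus compounds, incubated ≥48 hr at 37 °C. Readout CellTiter-Glo luminescence.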
Active calls of the source: *; ? = inconclusive; . = not tested or not shown; ! = a repeat was not active; [ ] = remark or other dose. Sampled rows, rich in hits. Any-hit rate of the full collection: about 18%. Unless noted, the call rests on the fitted dose curve; in most records, active means well fitted curve in the direction sought with a large enough effect; inconclusive means small, poorly fitted or top-dose-only effect, or another doubt; inactive means no such curve, though single readings can be large; an effect the other way counts as inactive or inconclusive. Unless noted, on the % scale 0 is the no-effect control and ±100 the full control effect.

SMILES | TDP1 cell CPT | IL1B secr inh | LDHA block | Gal4-VP16 FLuc | RORgamma inh | TDP1 cell noCPT
O=C(Nc1nc(-c2ccccc2)cs1)c1ccc2c(c1)S(=O)(=O)c1ccccc1C2=O | ? | 4.8 | 0.9 | -18.1% | 2.9%[10 µM] | ?
O=C(Nc1ccc2oc(-c3cc(Br)ccc3Cl)nc2c1)c1cc2ccccc2o1 | 16.4µM* | . | 3.6 | . | . | 10.3µM*
O=C(c1cc(-c2ccccc2)on1)N(Cc1cccnc1)C(c1ccccn1)c1nc2ccccc2[nH]1 (stereo unspecified) | ? | 25.1 | -1.9 | . | . | ?
O=S(=O)(NC1CC1)c1ccc(S(=O)(=O)N2CCCC3(CCCCC3)C2)cc1 | 13µM* | 3.1 | -12.1 | ? | ? | ?
COc1ccccc1CNC(=O)c1ccc2nc3[nH]c4ccccc4c3nc2c1 | ? | -52.9* | -3.1 | ? | 25.8% | 8.2µM*
CCS(=O)(=O)N1CCN=C1SCc1ccccc1 | -0.8% | -1.2 | -0.2 | -1.0% | 0.7% | 1.4%
COc1ccc(C(=O)NC2CCCc3c2cnn3-c2ccccc2F)o1 (stereo unspecified) | -29.3% | 10.1 | -0.1 | -24.7% | ? | ?
COc1ccc(-c2nc3cc(NC(=O)c4ccc(C)cc4)ccc3o2)cc1OC | . | . | 5.7 | . | . | .
CC(=O)CCc1c(C)nc2ccc(C)cc2c1Cl | -7.9% | ? | 3.4 | -1.6% | 3.1% | 5.17µM*
CCOC(=O)c1c(C)[nH]c(C2=NNC(=Nc3ccc(OCC)cc3)SC2)c1C | 16.4µM* | -52.4* | 1.5 | ? | ? | 16.4µM*
COc1ccc(-c2noc(CCC(=O)Nc3cccnc3)n2)cc1 | ? | -2.2 | -1.1 | -11.0% | ? | ?
Oc1ccc(C2C[C@H]3CC[C@@H]2C3)cc1O (stereo partly specified) | 11.6µM* | -23.0 | 25.0 | ? | ? | ?
COc1ccc2c(ccc[n+]2CC(=O)c2ccccc2)c1 | ? | 31.0 | -1.9 | -5.9% | -14.7% | 4.9%
Cc1ccc2cccc(NC(=O)c3ccc(-c4ccc(Br)cc4)o3)c2n1 | -16.2% | . | -2.6 | . | . | -4.7%
COc1ccccc1NC(=O)c1ccc(C(=O)Nc2ccccc2OC)nc1 | 4.61µM* | 23.5 | -3.3 | -2.4% | -10.3% | ?
Cn1c(SCC(=O)Nc2cc(F)ccc2F)nc2c(=O)[nH]cnc21 | . | . | -19.0 | . | . | .
COCCNc1nnc(SCC(=O)Nc2cc(-c3ccccc3)nn2-c2ccccc2)s1 | 25.9µM* | -2.8 | 0.0 | -27.8% | -28.6% | 16.4µM*
O=c1[nH]c(-c2ccccc2)cs1 | -29.7% | 15.8 | -6.8 | 10.3% | 0.7% | -21.3%
COc1cc(NC(=O)/C=C/c2ccccc2)c(C(=O)O)cc1OC | ? | -3.9 | -8.2 | -6.5% | -3.2% | ?
Cn1nc(C(=O)NCc2ccc(Cl)cc2Cl)c2ccccc2c1=O | . | . | 9.1 | . | . | .
CSc1ccc(OC2(C)CCN(Cc3ccc4c(c3)OCCO4)C2)cc1 (stereo unspecified) | 25.9µM* | -10.8 | -14.0 | . | . | ?
Cc1nc(C(C)C)sc1C(=O)NCc1ccccc1 | . | . | 3.1 | . | . | .
CCOC(=O)c1ccc(NC(=S)N(CCCN2CCN(CC)CC2)Cc2ccco2)cc1 | 7.9% | -10.5 | -11.6 | 0.4% | 18.5% | -23.1%
COc1ccccc1N(Cc1cc(=O)[nH]c2ccccc12)C(=O)c1cccc([N+](=O)[O-])c1 | 20.6µM* | -17.9 | -0.9 | 5.9% | 9.0% | ?
Cn1c(=O)c2c(nc(CN3CCN(Cc4ccccc4)CC3)n2Cc2cccc(Cl)c2)n(C)c1=O | 23.1µM* | -20.1 | 2.8 | 1.5% | 3.4% | 16.4µM*
SMILES | TDP1 cell CPT | IL1B secr inh | LDHA block | Gal4-VP16 FLuc | RORgamma inh | TDP1 cell noCPT
COc1ccc(NC(=O)c2cc(-c3ccc(F)cc3OC)n[nH]2)c(OC)c1 | 16.4µM* | . | -5.0 | . | . | 14.6µM*
CNc1cc(C)c(C#N)c2nc3ccccc3n12 | -20.2% | -10.1 | -6.4 | -8.1% | 16.6% | -27.3%
Cc1ccc(-c2nc(Cn3cc(C(F)(F)F)ccc3=O)co2)c(C)c1 | . | . | 15.3 | . | . | .
CC(C)(C)NC(=O)C(C1CC1)n1c(=O)c(-c2ccco2)nc2ccccc21 (stereo unspecified) | ? | -11.8 | 7.5 | . | . | 16.4µM*
Cc1cccc(Nc2nnc(SCC(=O)Nc3ccccc3[N+](=O)[O-])s2)c1C | ? | 0.6 | -2.5 | -14.5% | 17.8µM* | ?
Brc1cccc(C2Nc3cccc4cccc(c34)N2)c1 | ? | 2.0 | 3.0 | . | . | -18.5%
COc1ccc(-c2nn(C)c(=O)c3ccccc23)cc1NC(=O)c1ccc(Cl)cc1 | . | . | -15.7 | . | . | .
Cc1cc(N2CCN(c3ccccn3)CC2)n2c(nc3ccccc32)c1C#N | ? | 12.7 | 1.5 | 1.8% | -9.9% | 18.4µM*
Nc1ncnc2c1ncn2[C@@H]1O[C@H](COS(=O)(=O)O)[C@@H](O)[C@H]1O | ? | 29.4 | -0.2 | . | . | 18.4µM*
CCc1nnc2sc(-c3ccc(NC(=O)C(c4ccccc4)c4ccccc4)cc3)nn12 | . | . | 2.1 | . | . | .
N#CC1=C(SCc2ccccc2)NC(=O)CC1c1ccco1 (stereo unspecified) | -26.1% | -20.6 | 6.5 | -2.1% | 20.3% | -3.5%
Cc1nc(C)c2c(=O)cc(-c3ccccc3)[nH]c2n1 | 4.47µM* | 42.0 | -1.5 | 1.4% | 2.5% | 5.62µM*
COc1ccccc1OCC(=O)Nc1cc(-c2ccc(F)c(F)c2)no1 | . | . | 6.2 | . | . | .
Cc1ccc(Cc2c(C(C)(C)C)nc3ccc(Br)cn23)cc1 | ? | 7.3 | -1.7 | . | . | ?
CCCCCCCN(CCCCCCC)c1ccc(/C=C/c2ccnc3ccccc23)cc1 | -22.2% | . | 2.3 | . | . | -14.6%
O=C(/C=C/c1cccs1)Oc1ccccc1/C=C/C(=O)c1cc2ccccc2o1 | . | . | 7.9 | . | . | .
Cc1c(C(=O)N(Cc2cccc(F)c2)C2CCS(=O)(=O)C2)oc2cc(Br)ccc12 (stereo unspecified) | ? | . | -14.9 | . | . | 18.4µM*
COc1cc(-c2ccc3c(=O)c4ccccc4n(C)c3c2)cc(OC)c1OC | 16.4µM* | ? | -7.4 | -22.9% | ? | 11.6µM*
CCn1c(CNc2ccc(Cl)cc2)nnc1SCc1ccc(C)cc1 | ? | ? | -1.8 | 13.9% | ? | -27.2%
